We go through 37 compounds from PubChem BioAssay (NCATS).

Records with an inconclusive call do not appear. A number with no mark means an inactive call. Active and inactive are the calls of the source. Calls come from the whole dose curve; as a rule, active = well fitted inhibition curve with a large enough effect; inconclusive = small, poorly fitted or top-dose-only effect; inactive = flat fitted curve, though single readings scatter.
% is set by controls: 0 for no effect and ±100 for the full control effect; potency is the fitted concentration of half-maximal effect.

The experiment can be described thus: P-glycoprotein substrates identified in KB-8-5-11 adenocarcinoma cell line, qHTS therapeutic library screen (AID 1346987). Note: nearly all actives have a fitted effect of over 65% in size. The conditions noted are these: KB-8-5-11 (P-gp overexpressing) viability, CellTiter-Glo, 72 h; series mostly up to 44.5 µM; activity change, negative = cytotoxicity: at the top concentration. The procedure, abridged: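 Luminescence from CellTiter-Glo, read 5 min after addition, quantified survival of KB-8-5-11 (P-gp-overexpressing) cells exposed to compounds for 72 h. AC50 was derived from concentration-response curves.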
For orientation: Quantitative high-throughput screening tests each substance at several concentrations.
Take `CO[C@@H]1[C@H](O)[C@@H](O[C@@H]2C[C@H]3CC[C@@H]4C(CC[C@]5(C)[C@@H](C6=CC(=O)OC6)CC[C@]45O)[C@@]3(C)[C@H](O)C2)O[C@H](C)[C@@H]1O[C@@H]1O[C@H](CO)[C@@H](O)[C@H](O)[C@H]1O` (some centres not stated): the Potency was 385 nM (active).

On to `COC1=CC=C2[C@H]3Cc4ccc(OC)c5c4[C@@]2(CCN3C)[C@H]1O5`, for which the Potency result is “inactive”. Regarding `CC(C)(C)c1cc(O)ccc1O`, the “activity change, negative = cytotoxicity” value was -20.8%.

Regarding `CCC(C)(OC(C)=O)C(=O)O[C@H]1[C@H](OC(C)=O)C[C@@H]2[C@@](C)([C@@H]3C[C@H]4C=CO[C@H]4O3)[C@H](C)C[C@H](OC(C)=O)[C@@]2(COC(C)=O)[C@@]12CO2` (some centres not stated), the “activity change, negative = cytotoxicity” value is 2.17% [at 17.3 µM]. Still for that read-out and setting: with `Clc1ccc(OCC2=NCCN2)cc1Cl` the figure was 6.64%; with `CCN1C[C@]2(OC(=O)c3ccccc3NC(C)=O)CC[C@H](OC)[C@@]34[C@@H]2C[C@@H]([C@@H]13)[C@@]1(O)C[C@H](OC)[C@H]2C[C@@H]4[C@]1(O)[C@H]2OC`, 5.02%; with `O=C1CN(O)C(c2ccccc2)=c2cc(Cl)ccc2=N1`, 18.1%. Still for that read-out and setting: to `CCN1C[C@]2(COC)[C@H](O)C[C@H](OC)[C@@]34[C@@H]5C[C@@]6(O)[C@H](OC(=O)c7ccccc7)[C@@H]5[C@@](OC(C)=O)([C@@H]([C@H](OC)[C@H]23)[C@@H]14)[C@@H](O)[C@@H]6OC` belongs -12.1%; to `CC[C@H]1CN2CC[C@H]1C[C@@H]2[C@@H](O)c1ccnc2ccc(OC)cc12`, -6.53%. Regarding `CO[C@H]1[C@H](O)[C@H](O[C@H]2CC[C@]3(C)C4CC[C@]5(C)[C@H](C6=CC(=O)OC6)CC[C@]5(O)C4CC[C@@H]3C2)O[C@@H](C)[C@@H]1O` (some centres not stated), the Potency was 56.3 nM (active).

Turning to `c1ccc2sc(SNC3CCCCC3)nc2c1`, the “activity change, negative = cytotoxicity” value is 1.83%.

For the compound `CCc1[nH]c2ccc(OC)cc2c1CCN(C)C`, the “activity change, negative = cytotoxicity” value was -5.5%. Still for that read-out and setting: with `CCNCC(O)c1cccc(O)c1` (configuration not stated) the figure was -20% [at 17.3 µM]; with `O=C(C[C@@H]1NCCC[C@H]1O)Cn1cnc2cc(Br)c(Cl)cc2c1=O`, 5.56%; with `OCCCCC#Cc1cncc(OC[C@@H]2CCN2)c1`, 1.45%. Still for that read-out and setting: to `CC1=C2C[C@H]3[C@@H](CC=C4C[C@@H](O)CC[C@@]43C)[C@@H]2CC[C@]12O[C@@H]1C[C@H](C)CN[C@H]1[C@H]2C` belongs -18.3%. `COC1C(O)C(C)OC(OC2C(CO)O[C@@H](O[C@@H]3CC4CCC5C(CC[C@]6(C)[C@@H](C7=CC(=O)OC7)CC[C@]56O)[C@@]4(C)[C@H](O)C3)C(O)C2O)C1O` (some centres not stated): the Potency was 544 nM (active).

With `N#CC(OC1OC(COC2OC(CO)C(O)C(O)C2O)C(O)C(O)C1O)c1ccccc1` (configuration not stated), the “outcome” value is “inactive [at 17.3 µM]”. As to `C=CC(C)(O)CC/C=C(\C)C(=O)O[C@H]1[C@H](O)[C@@H](CO)O[C@@H](OC(=O)[C@]23CCC(C)(C)CC2C2=CCC4[C@@]5(C)CC[C@H](O[C@@H]6O[C@H](CO[C@@H]7OC[C@H](O)[C@H](O)[C@H]7O[C@@H]7OC[C@@H](O)[C@H](O)[C@H]7O)[C@@H](O)[C@H](O)[C@H]6O)C(C)(C)C5CC[C@@]4(C)[C@]2(C)CC3)[C@@H]1OC1OC(C)C(O[C@@H]2OC[C@@H](O)[C@H](O[C@@H]3OC[C@@H](O)[C@H](O)[C@H]3O)[C@H]2O)C(O)C1O` (some centres not stated), the activity change, negative = cytotoxicity is 3.69% [at 9.29 µM]. As to `COC(COC(N)=O)C1=C(N2CC2)C(=O)C(C)=C(N2CC2)C1=O` (configuration not stated), the Potency is 6510 nM (active).

In the case of `ClC=C(Cl)Cl`, the “activity change, negative = cytotoxicity” value was -2.4%. With `COC1C(O)C(OC2CCC3(C=O)C(CCC4C3CCC3(C)C(C5=CC(=O)OC5)CCC43O)C2)OC(C)C1OC1OC(CO)C(O)C(O)C1O` (configuration not stated), the Potency is 432 nM (active). `Cn1sc(Cl)cc1=O`: the “activity change, negative = cytotoxicity” value is -3.76%. Consider `[S]=[Sb](=[S])[S][Sb](=[S])=[S]`, for which the “activity change, negative = cytotoxicity” value was -2.17%.

As for `CCNC1(c2cccs2)CCCCC1=O` (configuration not stated), the “activity change, negative = cytotoxicity” value was 1.87% [at 17.3 µM].

For `CN1CCCC1CCOC(c1cc2nccc(C(=O)O)c2[nH]1)c1ccccc1Cl` (configuration not stated), the outcome was inactive.

Consider `CN[C@H]1C[C@@H](N)[C@H](O)[C@@H](O[C@@H]2O[C@H](CO)[C@H](O)[C@@H]3OC4(O[C@H]23)O[C@H](C(N)CO)[C@H](O)[C@H](O)[C@H]4O)[C@@H]1O` (some centres not stated), for which the Potency result is “inactive”. Consider `CCN1C[C@]2(COC)[C@H](O)C[C@H](OC)[C@]34[C@@H]5C[C@]6(O)[C@H](OC(=O)c7ccccc7)[C@@H]5[C@@](O)([C@H]([C@H](OC)[C@H]23)[C@@H]14)[C@@H](O)[C@@H]6OC`, for which the call was inactive. Consider `CN(C)[C@H](Cc1ccccc1)c1ccccc1`, for which the “activity change, negative = cytotoxicity” value is -6%. The same measure, in the same setting: to `Cc1cccc(NC(=O)N[C@@H]2N=C(c3ccccc3)c3ccccc3N(C)C2=O)c1` belongs -6.54%; to `OC1(c2ccc(Cl)cc2)c2ccccc2C2=NCCN21` (configuration not stated), -4.41%.

Turning to `CC(=O)O[C@H]1C[C@H](O[C@H]2[C@@H](O)C[C@H](O[C@H]3[C@@H](O)C[C@H](O[C@H]4CC[C@@]5(C)[C@H](CC[C@@H]6[C@@H]5C[C@@H](O)[C@]5(C)[C@@H](C7=CC(=O)OC7)CC[C@]65O)C4)O[C@@H]3C)O[C@@H]2C)O[C@H](C)[C@H]1O[C@@H]1O[C@H](CO)[C@@H](O)[C@H](O)[C@H]1O`, the Potency is 206 nM (active). As for `CC(Cc1ccccc1)NC=O` (configuration not stated), the “activity change, negative = cytotoxicity” value is 0.727%.

`C/C=C(\C)C(=O)OC1CC2C(C)(C)OC(=O)CC(OC(C)=O)C2(C)C2CC(OC(=O)C(C)C)C3(C)C(c4ccoc4)CC4OC43C12C` (configuration not stated): the “activity change, negative = cytotoxicity” value was -2.47% [at 17.3 µM]. Still for that read-out and setting: with `CC(=O)OO` the figure was -9.37%.

`CN(C)CCc1c[nH]c2ccc(CN3CCN(C)S3(=O)=O)cc12`: the compound was called inactive. As for `CC1(C)[C@H](C=C(Cl)Cl)[C@H]1C(=O)OCc1c(F)c(F)cc(F)c1F`, the “activity change, negative = cytotoxicity” value was -1.18%.
